Drawing on PubChem BioAssay (NCI), this text covers growth for 13 compounds.

Some test systems named below: SK-MEL-2 melanoma; EKVX NSCLC; SN12C renal; UO-31 renal; TK-10 renal; ACHN renal; A498 renal; CCRF-CEM leukemia; MOLT-4 leukemia; SR leukemia.
Common to all, as to assay: NCI-60 one-dose screen, 48 h (100 = growth as untreated, 0 = no growth, -100 = all killed)
Common to all, as to conditions: 10 µM unless noted

Structures are written as SMILES. This is part of a sample that, as a whole, favours compounds with a hit. Of some 83,000 tested, about 20% had one in any assay.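 Method: cells in 96-well plates; compound added at one concentration; 48 h incubation; percent growth measured; values under 10 scored active.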 Values without a mark were called inactive. Calls of active or inactive are those of the source.

With `Cc1c(Br)cccc1NC(=O)c1sc2nc3c(cc2c1N)CN(Cc1ccccc1)CC3`, the growth with SK-MEL-2 melanoma was 25.5%; in the assay with EKVX NSCLC, 34.3%; in the assay with SN12C renal, 28.1%; in the assay on UO-31 renal, 48.2%; in the assay with TK-10 renal it was 49.8%; with ACHN renal, 39.6%. For the same compound, the growth in the assay with A498 renal was -8.85% (active); with CCRF-CEM leukemia it was 3.86% (active); with MOLT-4 leukemia it was 10.3%; in the assay on SR leukemia it was 9.33% (active).

`COc1cc(C2=NNC(c3ccc(N(C)C)cc3)C2)cc(OC)c1OC` (stereo not given): the growth with SK-MEL-2 melanoma was 60.9%; in the assay with EKVX NSCLC, 44.4%; in the assay on SN12C renal it was 49.3%; in the assay on UO-31 renal, 38.9%; in the assay on TK-10 renal it was 59.2%; in the assay on ACHN renal, 50.6%. Also, the growth in the assay with A498 renal is -8.21% (active); in the assay on CCRF-CEM leukemia, 17%; in the assay on MOLT-4 leukemia it was 37.1%; in the assay on SR leukemia, -5.74% (active).

In the case of `O=C1NN(c2ccccc2)C(c2ccc3c(c2)OCO3)N2CCC[C@@H]12` (stereo not given in full), the growth was 89.8% in the assay with SK-MEL-2 melanoma; 102% in the assay on EKVX NSCLC; 110% in the assay with SN12C renal; 85.4% with UO-31 renal; 92.2% in the assay with TK-10 renal; 101% in the assay with ACHN renal. The growth was 97.5% in the assay with A498 renal, 108% in the assay on CCRF-CEM leukemia, 102% in the assay on MOLT-4 leukemia and 92.1% in the assay on SR leukemia.

Take `C[C@H]1[C@H](C)CC[C@]2(C(=O)OCCOCCOCC[P+](c3ccccc3)(c3ccccc3)c3ccccc3)CC[C@]3(C)C(=CC[C@@H]4[C@@]5(C)CC[C@H](OC(=O)C(Cl)Cl)C(C)(C)[C@@H]5CC[C@]43C)[C@H]12`: the growth in the assay with SK-MEL-2 melanoma was -21.5% (active); with EKVX NSCLC, -3.78% (active); in the assay on SN12C renal it was -6.85% (active); in the assay on UO-31 renal, 3.95% (active); in the assay with TK-10 renal, 12.7%; with ACHN renal it was -1.41% (active). For the same compound, the growth in the assay on A498 renal is 6.28% (active); with CCRF-CEM leukemia it was 7.44% (active); with MOLT-4 leukemia it was -6.91% (active); with SR leukemia it was -33.5% (active).

`COc1cccc(NC(=O)Nc2ccc(Oc3ncnc4[nH]c(C)c(C)c34)cc2)c1`: the growth is 100% with SK-MEL-2 melanoma; 102% with EKVX NSCLC; 74.5% in the assay on SN12C renal; 86.1% in the assay with UO-31 renal; 114% with TK-10 renal; 73.6% with ACHN renal. Further, the growth is 106% in the assay with A498 renal, 76.4% with CCRF-CEM leukemia, 56.9% in the assay on MOLT-4 leukemia and 10.5% in the assay on SR leukemia.

Regarding `COc1cc(NC(=O)Nc2cnc(Nc3ccc(N4CCOCC4)cc3)nc2Oc2ccc(C(F)(F)F)cc2)cc(OC)c1`, the growth in the assay with SK-MEL-2 melanoma is 108%; in the assay with EKVX NSCLC it was 106%; in the assay with SN12C renal it was 102%; with UO-31 renal, 84.7%; with TK-10 renal, 116%; in the assay on ACHN renal, 105%. For the same compound, the growth in the assay with A498 renal is 110%; with CCRF-CEM leukemia, 89.4%; in the assay with MOLT-4 leukemia it was 90.5%; in the assay with SR leukemia, 79.9%.

Consider `CC(C)(C)c1ccc(O)c(Cc2cc(C(C)(C)C)ccc2O)c1`, for which the growth in the assay with SK-MEL-2 melanoma was 80%; in the assay with EKVX NSCLC it was 78.5%; in the assay on SN12C renal, 87.5%; in the assay with UO-31 renal, 85.7%; in the assay on TK-10 renal, 94.2%; with ACHN renal, 106%. In addition, the growth in the assay with A498 renal was 87.3%; with CCRF-CEM leukemia it was 0.931% (active); with MOLT-4 leukemia it was 64.6%; in the assay on SR leukemia it was 24.5%.

For the compound `COc1ccc2c(c1)C1(C(=O)N2)C(C#N)=C(c2ccccc2)Nc2c1c(-c1ccccc1)nn2-c1ccccc1` (stereo not given), the growth in the assay with SK-MEL-2 melanoma is 84.9%; in the assay with EKVX NSCLC, 78.4%; in the assay on SN12C renal, 1.61% (active); in the assay with UO-31 renal it was 80.1%; with TK-10 renal, 90.7%; with ACHN renal, 88.2%. In addition, the growth with A498 renal is 50.1%; in the assay with CCRF-CEM leukemia it was 16.6%; in the assay on MOLT-4 leukemia it was 38.2%; in the assay with SR leukemia, 21.5%.

`COc1ccc(Cc2nc(C#N)c(N3CCN(c4ccc(F)cc4)CC3)o2)cc1`: the growth in the assay with SK-MEL-2 melanoma is 88.2%; in the assay with EKVX NSCLC, 93.2%; in the assay on SN12C renal, 105%; in the assay on UO-31 renal, 81.7%; with TK-10 renal, 75.1%; in the assay on ACHN renal it was 103%. The growth in the assay with A498 renal is 103%; in the assay with CCRF-CEM leukemia, 83.7%; in the assay with MOLT-4 leukemia, 87.7%; in the assay with SR leukemia, 88.9%.

For the compound `Cc1cc(C)c2nc(Nc3nc(C)c(C)c(=O)[nH]3)nc(C)c2c1`, the growth was -25.6% (active) with SK-MEL-2 melanoma; 12.4% with EKVX NSCLC; 20% with SN12C renal; 11.1% with UO-31 renal; 17% in the assay on TK-10 renal; 23.5% in the assay with ACHN renal. The growth in the assay with A498 renal is -9.66% (active); with CCRF-CEM leukemia, 7.98% (active); in the assay on MOLT-4 leukemia, 4.84% (active); with SR leukemia, -9.54% (active).

Turning to `C=C1C(=O)O[C@H]2[C@H]1CC/C(C=Nc1c(N)cc(F)cc1Br)=C\CC[C@@]1(C)O[C@@H]21`, the growth in the assay on SK-MEL-2 melanoma was 86.7%; in the assay with EKVX NSCLC it was 75.2%; in the assay with SN12C renal, 76.1%; in the assay with UO-31 renal, 53.5%; in the assay with TK-10 renal, 81.7%; with ACHN renal it was 63.4%. Moreover, the growth was 119% in the assay with A498 renal, 7.71% (active) in the assay on CCRF-CEM leukemia, 45.9% in the assay with MOLT-4 leukemia and 21.3% with SR leukemia.

For `COc1c(O)cc2oc3cc(O[C@@H]4OC(C)[C@@H](O)[C@H](O)C4O)c(CC=C(C)C)c(O)c3c(=O)c2c1CC=C(C)C` (stereo not given in full), the growth in the assay on SK-MEL-2 melanoma was 90.5%; in the assay with EKVX NSCLC, 82%; in the assay with SN12C renal, 99.7%; in the assay with UO-31 renal, 80.3%; in the assay on TK-10 renal, 92.6%; in the assay on ACHN renal it was 102%. Further, the growth in the assay on A498 renal is 67.9%; in the assay with CCRF-CEM leukemia it was 83.5%; with MOLT-4 leukemia, 65.1%; with SR leukemia, 103%.

For the compound `COc1ccc(/C=C/C(=O)Nc2ncnc3nc[nH]c23)cc1`, the growth with SK-MEL-2 melanoma is 96.2%; with EKVX NSCLC, 100%; with SN12C renal it was 96.2%; in the assay with UO-31 renal it was 87.8%; in the assay with TK-10 renal, 103%; with ACHN renal, 111%. In addition, the growth in the assay with A498 renal was 108%; with CCRF-CEM leukemia, 79.2%; in the assay on MOLT-4 leukemia, 68.9%; in the assay with SR leukemia it was 73.4%.
